M1 PAM: potentiates human M1 receptor response to acetylcholine. P11229. CHO-K1 hM1, Fluo-8 calcium fluorescence, ACh EC20; 0% = ACh EC20, 100% = maximal ACh. activation, % at 3 µM. actives 0.088% (n = 360,000); in the data active = activation above about 19%, passing the limit was not always enough
Target sequence (P11229 whole entry, looked up): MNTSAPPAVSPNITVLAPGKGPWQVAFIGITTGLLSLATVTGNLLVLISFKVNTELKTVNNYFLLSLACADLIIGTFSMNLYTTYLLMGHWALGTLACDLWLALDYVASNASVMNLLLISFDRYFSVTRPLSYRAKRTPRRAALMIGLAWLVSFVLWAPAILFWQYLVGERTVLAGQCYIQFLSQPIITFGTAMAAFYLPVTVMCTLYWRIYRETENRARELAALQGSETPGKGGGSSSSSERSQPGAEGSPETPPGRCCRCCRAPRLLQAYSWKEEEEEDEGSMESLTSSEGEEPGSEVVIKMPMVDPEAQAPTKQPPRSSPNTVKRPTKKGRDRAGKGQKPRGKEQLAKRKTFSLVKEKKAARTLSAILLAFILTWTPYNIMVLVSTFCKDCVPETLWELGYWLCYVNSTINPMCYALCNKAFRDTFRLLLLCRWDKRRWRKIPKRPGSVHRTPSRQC
CHRM1 antagonist: antagonists of human M1 muscarinic receptor; CHO-K1 hM1, Fluo-8 calcium fluorescence, ACh EC80 antagonist; inhibition, % at 3 µM; actives 1.3% (n = 360,000);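 active = percent inhibition above its own plate's cutoff, namely the mean of that plate's compound wells plus 3 SD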;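 note: peak over basal fluorescence ratio during 140 s after agonist addition; 0% = ACh EC80 plus DMSO and 100% = DMSO alone without agonist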
M1 ag parental: counter-screen for M1 agonists: effect in parental CHO-K1 cells | actives 0.48% (n = 360,000) | activation, % at 3 µM | Fluo-8 calcium fluorescence; scaled to maximal ATP response, vehicle zero; in the data active = activation above about 15%;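 note: untransfected CHO-K1 host cells lacking M1 receptor as counterscreen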
CHO-K1 Ca antag: counter-screen for M1 antagonists: effect in parental CHO-K1 cells; inhibition, % at 3 µM; ATP-induced calcium, Fluo-8 fluorescence; AID 602250; actives 0.6% (n = 360,000);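 active = inhibition above a per-plate cutoff, the plate's mean sample inhibition plus 3 SD, cut at about 24% in these data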;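 note: 0% = DMSO plus EC80 ATP and 100% = DMSO alone without ATP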
M1 PAM parental: counter-screen for M1 PAMs: effect in parental CHO-K1 cells; actives 0.02% (n = 360,000); AID 602247; activation, % at 3 µM; ATP EC20, Fluo-8 calcium fluorescence; 0% at ATP EC20, 100% at ATP max;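 active = activation above the run cutoff, the mean activation of all test compounds plus 3 SD, cut at about 40% in these data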;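 note: peak over basal fluorescence ratio in a 140 s read after ATP addition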
CHRM1 agonist: activates human CHRM1 receptor | CHO-K1 hM1, Fluo-8 calcium fluorescence, agonist mode; 0% DMSO, 100% acetylcholine EC100 | P11229 | activation, % at 3 µM | actives 0.33% (n = 360,000);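 active = activation above the run's mean compound activation plus 3 SD, cut at about 16% in these data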;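 note: peak over basal fluorescence ratio within a 140 s kinetic read after compound addition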
Active calls of the source: *; . = no result given. Only some compounds are listed: those with a hit (about 2.3% of all), similar ones and a draw of the others.

SMILES | M1 PAM | CHRM1 antagonist | M1 ag parental | CHO-K1 Ca antag | M1 PAM parental | CHRM1 agonist
COc1cc(/C=C2\SC(=S)N(c3cccnc3)C2=O)ccc1O | 1 | 4 | 18* | 2 | 7 | 13
O=C(COc1ccccc1)N1CCN(C(=O)c2ccccc2F)CC1 | 10 | -14 | 2 | -12 | 13 | -2
O=C(CCSCc1ccc(Cl)cc1)NCc1cccnc1 | 2 | 2 | 4 | -10 | 16 | -4
COc1ccc(OC)c(C2=NOC(C(=O)Nc3cc(C)on3)C2)c1 (stereo not given) | 6 | -20 | 0 | -13 | 3 | -3
COc1ccc(CCNC(=O)c2cc3cc(F)ccc3nc2C)cc1OC | -3 | 0 | 16* | -4 | 12 | 15
COc1ccccc1NC(=O)CSc1nc2ccccc2cc1Cc1ccccc1 | -1 | 1 | 1 | -11 | 42* | -6
CO/N=C(\c1nonc1N)N1CCN(c2ccc(Cl)cc2[N+](=O)[O-])CC1 | 1 | 2 | 2 | -17 | 14 | -3
CCN(CC(=O)Nc1ccc(Br)cc1)C(=O)Cc1cccc(F)c1 | 9 | 0 | 0 | -15 | 12 | -1
O=C(/C(N=Nc1cccc(C(F)(F)F)c1)=C(/O)c1cccs1)C(F)(F)F | 9 | -7 | 16* | 2 | 21 | 1
CC(C)Oc1cccc(C(=O)Nc2nnc([C@@H]3C[C@H](O)[C@@H](CO)O3)s2)c1 | 3 | -7 | 0 | -15 | 24 | -4
O=C(Nc1ccccc1)Nc1nnc([C@H]2C[C@H](O)[C@@H](CO)O2)s1 | 1 | -3 | 0 | 26* | 4 | -3
CC1CN(C(=O)c2cccc(S(=O)(=O)N3CCN(c4ccc(F)cc4)CC3)c2)CC(C)O1 (stereo not given) | 0 | -5 | 9 | -9 | -3 | 2
COc1ccccc1CN1C2CCCC1CC(NC(=O)/C=C/c1ccccc1)C2 (stereo not given) | -32 | 62* | 1 | -15 | 20 | -13
S=c1[nH]nc(COc2ccccc2)n1Cc1ccccc1 | -6 | 0 | 5 | -1 | 17 | -7
CCOc1ccc(N(CC(=O)Nc2ccccc2OC)S(=O)(=O)c2ccccc2)cc1 | 11 | -6 | 18* | 3 | 11 | 8
COc1ccc(C(=O)N2CCc3cc(OC)c(OC)cc3C2c2ccc(OC)c(OC)c2)cc1 (stereo not given) | 14 | -6 | 0 | 24* | -8 | 1
Cc1ccc(NC2CCCN(C(=O)CN3C(=O)c4ccccc4C3=O)C2)cc1C (stereo not given) | 0 | -3 | 1 | -5 | -7 | -2
O=C(NCCc1ccco1)C(=O)NCC1CCCN1S(=O)(=O)c1ccccc1 (stereo not given) | -6 | 10 | 4 | 5 | -4 | -2
Nc1nc(Nc2ccccc2)nc(NCc2ccccc2)c1[N+](=O)[O-] | 3 | -5 | 20* | -1 | 15 | -3
CCOC(=O)C1CCCN(Cc2c(C(=O)N3CCOCC3)nc3ccccn23)C1 (stereo not given) | -10 | 14 | 0 | -12 | -7 | 23*
CCC(=O)c1ccc(OCC(O)CNCCc2ccc(Cl)cc2)cc1 (stereo not given) | 8 | -15 | 15* | -5 | 13 | -2
Cc1c(NC(=O)Nc2ccc(Cl)c(Cl)c2)c(=O)n(-c2ccccc2)n1C | -2 | 40* | 5 | 20 | 1 | -3
CCCCc1nnc(NC(=O)c2oc3ccccc3c2C)s1 | 6 | -5 | 0 | -9 | 9 | -1
Cn1c2[n+](c3ccc(Cl)cc3c1=O)Cc1ccccc1-2 | -6 | 13 | 16* | 4 | 5 | -3
CCOc1ccccc1CNS(=O)(=O)c1ccc(-c2cnc(C3CC3)o2)cc1 | -15 | 36* | 13 | 14 | -15 | 3
SMILES | M1 PAM | CHRM1 antagonist | M1 ag parental | CHO-K1 Ca antag | M1 PAM parental | CHRM1 agonist
O=C(c1cc2cc(F)ccc2[nH]1)N1CCC(Cc2ccccc2)CC1 | -15 | 10 | 1 | -12 | 8 | -5
CC(C)CCNC(=S)Nc1ccc(Br)cc1 | -11 | 17 | 11 | 12 | -5 | -4
S=c1[nH]nc(-c2n[nH]c3c2CCC3)n1/N=C/C=C/c1ccccc1 | 6 | -21 | 0 | -5 | 6 | -8
COCCCNC(=O)COc1cc2c(c3oc(=O)c(C)c(C)c13)CCC(C)(C)O2 | 0 | -9 | 13 | -1 | 13 | -6
CC1Sc2ccc(S(=O)(=O)CCC(=O)N3CCN(c4cccc(Cl)c4)CC3)cc2NC1=O (stereo not given) | -16 | 46* | 15 | 20 | -22 | 3
CCc1ccc(OCC(=O)NNC(=O)CNC(=O)c2ccc(Br)o2)cc1 | 6 | -8 | -1 | -10 | -1 | -2
CC1CCN(CCOc2ccc(C(=O)c3ccccc3)cc2)CC1 | -29 | 64* | 1 | -7 | 15 | -9
CCOC(=O)c1cnc2c(ccc3ccccc32)c1N | 25 | -25 | 1 | -8 | 12 | 1
COc1ccc(N2C(=O)CCC(C(=O)O)C2c2ccc(OC)c(OC)c2)cc1 (stereo not given) | 5 | 3 | 0 | -5 | 13 | -5
Cc1nc2sccn2c(=O)c1S(=O)(=O)NCc1ccccc1 | 3 | -12 | -1 | 25* | -3 | -4
CN(CC(=O)Nc1cccc(S(=O)(=O)N2CCCC2)c1)CC(=O)Nc1ccc(Cl)c(C(F)(F)F)c1 | -5 | 26* | 6 | 32* | -10 | -1
COC(=O)CSc1nc2c(c(=O)n(C)c(=O)n2C)n1CCCc1ccccc1 | -1 | -10 | 0 | -10 | 7 | -2
Cn1ccc2c(N3CCCCC3)cc3c(c21)C1CCC3C1 (stereo not given) | -17 | 15 | 1 | -8 | 22 | -10
COc1cccc(OC)c1C(=O)Nn1c(-c2cccc(C)c2)nc2ccccc2c1=O | -5 | 0 | 1 | 24* | -14 | -4
CC(C)c1ccccc1OCCCCCN1CCOCC1 | -25 | 62* | 1 | 0 | 3 | -8
CCOc1cc(/C=C/C(=O)Nc2ccc(C(=O)NCCN(CC)CC)cc2)ccc1OCC(C)C | -22 | 64* | 0 | -18 | 14 | -5
CCn1ccnc1CN(C)Cc1nc(CCC(C)C)no1 | 0 | -1 | -1 | -9 | -3 | -6
O=C(Nc1ccc(-c2nc3ccc(NC(=O)c4cccs4)cc3[nH]2)cc1)c1cccs1 | -17 | 38* | 2 | 6 | 4 | -5
CCCC(=O)Nc1ccc2c(c1)nc(CCN1CCN(c3ccccn3)CC1)n2C | -21 | 26 | 0 | 8 | -10 | -7
Cc1ccc(C)c(NC(=O)C2CCCN2/C=C/C(=O)C(F)(F)F)c1 (stereo not given) | 0 | 4 | 0 | 26* | -6 | -3
Cc1cc(C)c(NC(=S)NC(CO)(CO)CO)c(C)c1 | 7 | 14 | 1 | -5 | 4 | -1

From PubChem BioAssay
